# Experimental data as given in PubChem BioAssay.
# Calls of active or inactive are those of the source.
# Columns and labels:
# [1] = system: PRMT1 (protein arginine N-methyltransferase 1); assay: PRMT1 binders on small-molecule microarrays, primary screen, biochemical, small-molecule microarray, 635 nm fluorescence (AID 1088); settings: small-molecule microarray binding, higher = more signal;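 note: binding of Prmt1 protein to compounds spotted on small-molecule microarray slides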
# [2] = yeast growth modulation, basal conditions, primary screen, YJM789 clinical isolate, OD600, 24 h (AID 1089);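 note: growth of clinical yeast isolate S. cerevisiae YJM 789 seeded 1000 cells per well; test concentration not given here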; settings: S. cerevisiae YJM789 growth, higher = more signal, called active from +8 up or from −8 down
# [3] = fission yeast growth modulation, primary screen, strain 972, OD600, 24 h, no modulator (AID 1090);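 note: basal condition with compound alone and no growth modifier present; test concentration not given here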; settings: S. pombe 972 growth, higher = more signal, called active from +8 up or from −8 down
# [4] = S. cerevisiae growth modulation with rapamycin, primary screen, strain BY4716, OD600, 96 h (AID 1091); settings: higher = more signal, called active from +8 up or from −8 down; note: test concentration not given here
# [5] = molecular target: Torsin-1A-interacting protein 2 (Homo sapiens) (UniProt Q8NFQ8); assay: LULL1 binders on small-molecule microarray, primary screen, cell lysate, human LULL1 lysate, 635/667 nm fluorescence (AID 1092); settings: hLULL1 lysate binding, 635 nm fluorescence, higher = more signal;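 note: probe is lysate of COS7 cells overexpressing human LULL1; score merges per-feature 667 nm fluorescence with signal-to-noise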
# [6] = E. coli growth modulation, two-sided OD650, primary screen, E. coli filamentation project, strain DRC41, 24 h (AID 1093); settings: OD650, 24 h, higher = more signal, called active from +8 up or from −8 down;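 note: MC1000 strain lacking acrAB efflux and sulA so SOS filamentation is blocked; test concentration not given here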
# [7] = small-molecule microarray binders of probe aLefty2, primary screen, biochemical, biotinylated probe, 635/667 nm fluorescence (AID 1094); settings: higher = more signal;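 note: score merges spot fluorescence near 667 nm with spot signal-to-noise ratio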
# [8] = system: Noggin (protein binding on small-molecule microarray); assay: Noggin binders on small-molecule microarray, primary screen, biochemical, 635/667 nm fluorescence (AID 1095); settings: 635 nm fluorescence, higher = more signal;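 note: score merges 667 nm feature fluorescence with signal to noise over triplicate slides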
# [9] = molecular target: Neurogenic locus notch homolog protein 3 (Homo sapiens) (UniProt Q9UM47); assay: NOTCH3 binders on small-molecule microarray, primary screen, biochemical, 635/667 nm fluorescence (AID 1096); settings: NOTCH3 binding, 635 nm fluorescence, higher = more signal
# [10] = small-molecule microarray binders of probe aEGFR, primary screen, biochemical, biotinylated probe, 635/667 nm fluorescence (AID 1097); settings: higher = more signal;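 note: probe is a biotinylated anti-EGFR antibody binding compounds printed on slides; score combines fluorescence near 667 nm and signal to noise of each spot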
# Sequence of Neurogenic locus notch homolog protein 3 (Homo sapiens) (Q9UM47 whole entry, looked up): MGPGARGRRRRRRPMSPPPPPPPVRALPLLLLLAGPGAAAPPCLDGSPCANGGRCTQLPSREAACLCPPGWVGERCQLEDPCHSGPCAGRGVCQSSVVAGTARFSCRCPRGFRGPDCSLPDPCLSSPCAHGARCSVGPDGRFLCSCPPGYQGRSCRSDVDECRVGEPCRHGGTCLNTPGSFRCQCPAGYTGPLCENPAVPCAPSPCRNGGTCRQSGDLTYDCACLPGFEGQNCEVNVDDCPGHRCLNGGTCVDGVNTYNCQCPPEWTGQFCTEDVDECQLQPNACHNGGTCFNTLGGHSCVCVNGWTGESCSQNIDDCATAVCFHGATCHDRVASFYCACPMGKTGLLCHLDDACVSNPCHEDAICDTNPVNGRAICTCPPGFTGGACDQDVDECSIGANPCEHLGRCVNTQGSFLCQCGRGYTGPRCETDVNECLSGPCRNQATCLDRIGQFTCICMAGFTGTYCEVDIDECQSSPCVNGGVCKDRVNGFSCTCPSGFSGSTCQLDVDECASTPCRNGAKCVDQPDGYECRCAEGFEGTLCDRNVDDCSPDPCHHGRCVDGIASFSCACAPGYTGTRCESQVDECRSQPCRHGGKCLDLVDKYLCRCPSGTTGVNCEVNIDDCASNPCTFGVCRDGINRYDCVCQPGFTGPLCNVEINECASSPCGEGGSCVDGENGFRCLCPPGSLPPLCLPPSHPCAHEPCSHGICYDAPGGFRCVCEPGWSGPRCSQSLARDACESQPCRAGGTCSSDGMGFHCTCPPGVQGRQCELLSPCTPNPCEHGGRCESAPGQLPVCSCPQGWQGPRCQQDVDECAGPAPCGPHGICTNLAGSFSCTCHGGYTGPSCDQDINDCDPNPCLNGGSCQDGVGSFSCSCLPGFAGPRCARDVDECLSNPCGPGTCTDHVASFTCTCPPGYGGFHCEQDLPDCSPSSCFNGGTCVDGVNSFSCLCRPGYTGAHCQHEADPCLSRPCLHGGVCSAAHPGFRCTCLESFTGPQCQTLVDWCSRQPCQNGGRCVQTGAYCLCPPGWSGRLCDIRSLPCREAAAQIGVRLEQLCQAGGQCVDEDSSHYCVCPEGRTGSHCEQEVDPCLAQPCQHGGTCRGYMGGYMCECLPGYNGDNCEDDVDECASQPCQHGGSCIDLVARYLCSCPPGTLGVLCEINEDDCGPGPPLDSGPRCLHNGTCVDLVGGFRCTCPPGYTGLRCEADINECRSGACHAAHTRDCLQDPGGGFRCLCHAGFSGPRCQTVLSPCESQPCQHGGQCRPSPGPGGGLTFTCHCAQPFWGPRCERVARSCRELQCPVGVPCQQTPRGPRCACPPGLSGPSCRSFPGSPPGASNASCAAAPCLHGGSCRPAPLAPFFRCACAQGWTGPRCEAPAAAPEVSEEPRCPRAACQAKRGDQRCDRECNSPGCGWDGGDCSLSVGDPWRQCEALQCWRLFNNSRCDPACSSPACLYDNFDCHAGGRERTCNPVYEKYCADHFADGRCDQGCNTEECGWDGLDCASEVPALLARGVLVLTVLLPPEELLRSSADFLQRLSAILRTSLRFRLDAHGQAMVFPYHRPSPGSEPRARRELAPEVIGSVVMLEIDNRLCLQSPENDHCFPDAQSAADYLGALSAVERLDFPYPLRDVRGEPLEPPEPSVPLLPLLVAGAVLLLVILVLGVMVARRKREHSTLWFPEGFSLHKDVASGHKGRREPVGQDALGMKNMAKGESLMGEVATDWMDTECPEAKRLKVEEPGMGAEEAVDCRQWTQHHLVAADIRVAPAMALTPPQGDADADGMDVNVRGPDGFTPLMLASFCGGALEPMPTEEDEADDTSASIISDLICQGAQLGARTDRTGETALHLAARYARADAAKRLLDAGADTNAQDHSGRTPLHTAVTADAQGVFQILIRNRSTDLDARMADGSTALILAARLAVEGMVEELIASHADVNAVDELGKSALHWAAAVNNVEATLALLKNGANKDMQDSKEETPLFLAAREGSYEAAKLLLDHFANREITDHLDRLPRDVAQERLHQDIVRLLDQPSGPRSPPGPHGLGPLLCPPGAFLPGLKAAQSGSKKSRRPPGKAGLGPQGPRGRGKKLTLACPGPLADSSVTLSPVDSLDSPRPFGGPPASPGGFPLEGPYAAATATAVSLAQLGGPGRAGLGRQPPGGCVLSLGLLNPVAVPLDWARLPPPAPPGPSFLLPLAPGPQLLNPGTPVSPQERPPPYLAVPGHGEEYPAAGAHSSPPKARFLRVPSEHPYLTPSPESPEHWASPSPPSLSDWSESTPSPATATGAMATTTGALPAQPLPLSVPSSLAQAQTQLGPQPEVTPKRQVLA
# Sequence of Torsin-1A-interacting protein 2 (Homo sapiens) (Q8NFQ8 whole entry, looked up): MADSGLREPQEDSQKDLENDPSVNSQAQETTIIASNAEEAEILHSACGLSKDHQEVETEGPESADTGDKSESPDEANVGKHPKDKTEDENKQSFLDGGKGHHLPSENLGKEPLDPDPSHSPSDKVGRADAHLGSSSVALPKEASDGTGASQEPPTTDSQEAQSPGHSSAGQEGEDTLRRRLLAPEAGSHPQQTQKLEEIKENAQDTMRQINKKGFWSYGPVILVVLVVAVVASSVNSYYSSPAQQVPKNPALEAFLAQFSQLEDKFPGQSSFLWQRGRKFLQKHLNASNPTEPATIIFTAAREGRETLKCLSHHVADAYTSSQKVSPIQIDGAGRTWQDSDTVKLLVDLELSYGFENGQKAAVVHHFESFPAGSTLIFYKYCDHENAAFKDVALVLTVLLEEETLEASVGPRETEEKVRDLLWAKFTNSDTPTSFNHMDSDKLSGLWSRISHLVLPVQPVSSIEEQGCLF
SMILES,composite z-score [1],z-score [2],z-score [3],z-score [4],composite z-score [5],z-score [6],composite z-score [7],composite z-score [8],composite z-score [9],composite z-score [10]
O=C1C2C=CC(C(O)c3cc(C(F)(F)F)cc(C(F)(F)F)c3)N(Nc3ccccc3)C2C(=O)N1c1ccccc1 (stereo not given),1.29,1 (inactive),-0.158 (inactive),3.15 (inactive),3.23,-0.747 (inactive),-0.0156,-0.105,0.581,-0.0536
COc1ccc([C@H]2C[C@H]3C(Br)=C[C@@]2(CO)C(=O)[C@]32CO2)cc1,-0.855,-0.658 (inactive),-3.35 (inactive),0.241 (inactive),-0.274,-0.687 (inactive),0.0395,-0.472,-0.534,-0.0799
O=C1C2C=CC(C(O)C=Cc3ccc([N+](=O)[O-])cc3)N(Nc3ccccc3F)C2C(=O)N1c1ccccc1 (stereo not given),1.57,0.612 (inactive),2.1 (inactive),1.47 (inactive),3.1,-1.04 (inactive),0.0511,0.0689,0.994,0.293
CS(=O)(=O)CCOC(=O)C1=CC(CCCO)=CC(c2ccc(CN3CCCC3)cc2)N(Cc2cccc(OC(F)(F)F)c2)C=C1C(=O)OCCS(C)(=O)=O (stereo not given),1.57,0.441 (inactive),-12.9 (active),-0.805 (inactive),2.62,-1.05 (inactive),0.336,0.738,1.13,0.172
CC(=CC1CCCCC1)[C@@H](NC(=O)c1cccnc1)c1ccc(-c2ccccc2)cc1,-0.0028,1.36 (inactive),0.92 (inactive),2.06 (inactive),1.16,-2.18 (inactive),-0.0042,-0.18,0.298,-0.222
O=C(O)[C@H]1C[C@H]2C(=O)N3CCC[C@H]3C(=O)N2[C@H]1c1ccc(O)cc1,-0.57,0.428 (inactive),-0.613 (inactive),0.333 (inactive),0.631,0.863 (inactive),0.0212,-0.571,-1.23,-0.268
[N-]=[N+]=Nc1ccccc1[C@H]1OC(c2ccc(OCCCO)cc2)=N[C@@]1(CCS(=O)(=O)c1ccccc1)C(=O)NCc1ccccc1,1.57,-0.832 (inactive),0.342 (inactive),2.23 (inactive),3.63,-0.443 (inactive),0.154,0.669,1.1,0.174
CCCCN1CC=CC23O[C@@H]4/C=C\CCCOC(=O)C4[C@H]2C(=O)N(CCCCCO)[C@@H]3C1=O (stereo not given in full),-1.13,-0.669 (inactive),-0.392 (inactive),-0.8 (inactive),-0.42,-0.769 (inactive),-0.188,-1.16,-1.02,-0.324
CCCCCN1CC=CC23O[C@@H]4C=CCOC(=O)[C@@H]4[C@H]2C(=O)N(C(C)CO)[C@@H]3C1=O (stereo not given in full),-0.508,-0.076 (inactive),-0.226 (inactive),0.0795 (inactive),-0.952,0.266 (inactive),-0.174,-1,-0.553,-0.296
CCCCN1CC=CC23O[C@@H]4C=CCOC(=O)[C@@H]4[C@H]2C(=O)N(CCCCCCO)[C@@H]3C1=O (stereo not given in full),-0.598,-0.992 (inactive),-0.053 (inactive),-0.362 (inactive),1.57,-0.44 (inactive),-0.0665,-1.84,-0.61,-0.244
C=C(CCCC)/C(=C/C[C@@H](OC(C)=O)c1ccccc1OCCO)c1cc(C(=O)OC)ccc1OC,0.252,1.03 (inactive),0.404 (inactive),-0.358 (inactive),0.615,0.531 (inactive),-0.12,0.0643,-0.218,-0.185
CC(C)=CCCC(C)=CC(O)C1C=CC2C(=O)N(c3ccccc3)C(=O)C2N1Nc1ccc(C(C)C)cc1 (stereo not given),0.629,0.437 (inactive),0.834 (inactive),1.07 (inactive),3,-0.589 (inactive),0.0937,0.0026,1.05,-0.0234
CN1C(=O)C2C=CC(C(O)c3c(F)cccc3Cl)N(NC(=O)OC(C)(C)C)C2C1=O (stereo not given),1.3,-0.143 (inactive),0.415 (inactive),0.635 (inactive),3.45,-0.597 (inactive),0.18,-0.388,0.686,0.0675
C=C(CCCC)/C(=C/C[C@H](OC(C)=O)c1ccccc1OCCO)c1cnc2ccccc2c1,1.32,0.617 (inactive),-0.654 (inactive),0.826 (inactive),1.15,0.02 (inactive),-0.235,0.788,1.1,-0.142
CCCCN1CC=CC23O[C@@H]4/C=C\CCCOC(=O)C4[C@H]2C(=O)N(CCCO)[C@@H]3C1=O (stereo not given in full),1.27,-1.15 (inactive),-1.04 (inactive),-0.513 (inactive),2.86,0.0383 (inactive),-0.212,-0.991,-0.1,-0.324
OCC1C=C(/C=C/c2ccccc2)CN1Cc1ccccc1Br (stereo not given),0.94,-0.486 (inactive),-11.3 (active),-1.4 (inactive),1.44,1.58 (inactive),0.0265,0.876,0.854,0.0339
O=C1O[C@@H](c2ccccc2)[C@@H](c2ccccc2)N2[C@@H](c3ccc(OCCO)cc3)[C@]3(C(=O)Nc4ccc(C#CC5=CCCCC5)cc43)[C@@H](C(=O)N3CCCCCCC3)[C@H]12,1.53,1.1 (inactive),-1.09 (inactive),2.13 (inactive),3.98,0.29 (inactive),1.6,1.78,1.03,1.26
O=C1C2C=CC(C(O)C=Cc3ccc([N+](=O)[O-])cc3)N(n3cnnc3)C2C(=O)N1Cc1ccccc1 (stereo not given),0.934,-0.785 (inactive),-3.83 (inactive),-0.0166 (inactive),1.92,-0.0783 (inactive),0.292,-0.0663,0.989,-0.0703
[N-]=[N+]=Nc1ccccc1C[C@]1(C(=O)NCc2ccccc2)N=C(c2ccc(OCCCO)cc2)O[C@H]1c1ccccc1N=[N+]=[N-],1.52,0.422 (inactive),1.63 (inactive),4.87 (inactive),2.53,0.362 (inactive),0.292,0.358,1.04,-0.067
CCOC(=O)C1=CC[C@H]2C(=O)N(c3ccccc3)C(=O)[C@@H]12,1.48,0.296 (inactive),-0.0087 (inactive),-0.487 (inactive),3.4,-0.981 (inactive),0.157,0.436,1.07,0.08
C=CCN1C(=O)[C@]2(O[C@H](CCO)[C@@H]([Si](C)(C)c3ccc(OC)cc3)[C@@H]2C)c2cc(N(C=O)c3ccccc3)ccc21,1.47,1.28 (inactive),0.859 (inactive),36.9 (active),1.19,1.03 (inactive),-0.121,-0.0888,0.649,-0.0947
COCCCNC(=O)[C@@]1(Sc2ccc(C)cc2)CC(=O)N(Cc2ccccc2Cl)[C@@H]1c1ccc(CO)cc1,1.54,-0.15 (inactive),-0.429 (inactive),-0.439 (inactive),2.74,-1.29 (inactive),0.0112,1.05,1.12,-0.0874
CC[C@@H]1C=C(C(=O)O)[C@H](c2cccc3ccccc23)N1S(=O)(=O)c1ccc(C)cc1,0.479,-0.118 (inactive),1.49 (inactive),-0.168 (inactive),3,-0.428 (inactive),-0.0537,0.0891,0.814,-0.0356
C=CCNC(=O)[C@H]1[C@@H]2C(=O)O[C@@H](c3ccccc3)[C@@H](c3ccccc3)N2[C@@H](c2ccc(OCCO)cc2)[C@]12C(=O)Nc1ccc(C#CCC(C(=O)OC)C(=O)OC)cc12,1.56,1.63 (inactive),1.79 (inactive),5.79 (inactive),2.74,0.0251 (inactive),0.187,0.608,1.08,-0.004
C=CCC(OC(C)=O)[C@@H]1[C@@H](N(Cc2ccc(-c3cccc(C(F)(F)F)c3)o2)C(=O)Cc2ccc(OC)cc2)c2cc(OCCCO)ccc2N1C(=O)c1ccc2ccccc2c1 (stereo not given in full),-0.485,0.514 (inactive),0.428 (inactive),-0.645 (inactive),0.589,0.315 (inactive),0.0079,0.397,0.035,-0.127
CN1C(=O)C2C=CC(C(O)c3ccc(F)cc3)N(N(c3ccccc3)c3ccccc3)C2C1=O (stereo not given),0.672,0.0729 (inactive),0.91 (inactive),0.0933 (inactive),1.86,-1.2 (inactive),0.0606,0.3,0.121,-0.0234
O=C1O[C@@H](c2ccccc2)[C@@H](c2ccccc2)N2[C@@H](c3ccccc3OCCO)[C@]3(C(=O)Nc4ccc(C#CC5(O)CCCCCC5)cc43)[C@@H](C(=O)N3CCN(c4ncccn4)CC3)[C@H]12,1.55,3.08 (inactive),0.961 (inactive),7.62 (inactive),2.9,1.21 (inactive),-0.122,0.662,0.821,-0.0542
O=C(NC1CC1)[C@@H]1c2ccccc2C(=O)N(Cc2cc(F)cc(C(F)(F)F)c2)[C@H]1c1ccc(CO)cc1,1.35,-1.02 (inactive),-1.15 (inactive),-0.926 (inactive),2.85,-0.213 (inactive),0.0351,0.235,-0.418,-0.177
C=CCN1Cc2ccccc2[C@@H]2OC(c3ccc(OCCCO)cc3)=N[C@]2(CCS(=O)(=O)c2ccccc2)C1=O,1.55,0.863 (inactive),1.45 (inactive),3.51 (inactive),3.35,0.953 (inactive),0.0642,0.704,1.01,-0.0261
O=C1O[C@H](c2ccccc2)[C@H](c2ccccc2)N2[C@H]1[C@@H](C(=O)N1CCN(c3ncccn3)CC1)[C@]1(C(=O)Nc3ccc(C#CC4=CCCCC4)cc31)[C@H]2c1ccccc1OCCO,1.53,1.08 (inactive),0.759 (inactive),3.51 (inactive),2.65,0.071 (inactive),0.276,0.922,1.07,-0.0493
